Measured values taken from PubChem BioAssay (NCATS).
Inconclusive results are not listed. Calls of active or inactive are those of the source. Unless noted, the call rests on the fitted dose curve.

Experiments:
[1] = qHTS for Inhibitors of the Functional Ribonucleoprotein Complex (vRNP) of Lassa (LASV) Arenavirus: LASV Primary Screen - GLuc reporter signal (AID 1347082; calls by dose curve; tested in HEK293 reporter line; further: nearly all actives have a fitted effect of over 60% in size)
[2] = qHTS for Inhibitors of the Functional Ribonucleoprotein Complex (vRNP) of Lassa (LASV) Arenavirus: Viability assay - alamar blue signal for LASV Primary Screen (AID 1347083; calls by dose curve; tested in HEK293 reporter line; further: nearly all actives have a fitted effect of over 80% in size)
[3] = qHTS for Inhibitors of the Functional Ribonucleoprotein Complex (vRNP) of Lymphocytic Choriomeningitis Arenaviruses (LCMV): Viability assay - alamar blue signal for LCMV Primary Screen (AID 1347085; calls by dose curve; tested in HEK293 reporter line; further: nearly all actives have a fitted effect of over 80% in size)
[4] = target: Nucleoprotein (Lymphocytic choriomeningitis virus (strain Armstrong)) (UniProt P09992); experiment: qHTS for Inhibitors of the Functional Ribonucleoprotein Complex (vRNP) of Lymphocytic Choriomeningitis Arenaviruses (LCMV): LCMV Primary Screen - GLuc reporter signal (AID 1347086); further: nearly all actives have a fitted effect of over 70% in size

Measured: Potency
Further: series mostly up to about 57 µM.

Nucleoprotein (Lymphocytic choriomeningitis virus (strain Armstrong)), sequence (P09992 whole entry, looked up): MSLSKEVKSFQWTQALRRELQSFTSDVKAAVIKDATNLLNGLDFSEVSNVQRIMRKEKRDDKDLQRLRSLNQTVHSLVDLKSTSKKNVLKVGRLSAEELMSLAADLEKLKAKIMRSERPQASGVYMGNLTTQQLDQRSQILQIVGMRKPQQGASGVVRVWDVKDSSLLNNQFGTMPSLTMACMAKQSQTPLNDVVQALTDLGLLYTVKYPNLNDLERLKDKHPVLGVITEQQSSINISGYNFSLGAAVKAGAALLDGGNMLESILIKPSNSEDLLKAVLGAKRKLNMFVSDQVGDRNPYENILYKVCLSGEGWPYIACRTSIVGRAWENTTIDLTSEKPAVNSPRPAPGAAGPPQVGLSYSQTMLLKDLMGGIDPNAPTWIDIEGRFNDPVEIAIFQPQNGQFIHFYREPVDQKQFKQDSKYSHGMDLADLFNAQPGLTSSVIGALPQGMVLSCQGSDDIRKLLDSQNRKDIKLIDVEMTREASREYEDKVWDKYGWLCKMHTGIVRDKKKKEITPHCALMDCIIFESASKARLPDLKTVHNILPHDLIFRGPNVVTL

CCCN1CCCC[C@H]1C(=O)Nc1c(C)cccc1C
inactive: all assays above

NS(=O)(=O)c1cc2c(cc1Cl)NC(C(Cl)Cl)NS2(=O)=O (stereo unspecified)
inactive: all assays above

COc1cc(C(=O)NC2CCCNC2)cc(OC)c1OC (stereo unspecified)
inactive: all assays above

CCCCCC=CCC=CCCCCCCCC(=O)OCC
inactive: all assays above

CS(=O)(=O)c1ccc([C@@H](O)[C@@H](CF)NC(=O)C(Cl)Cl)cc1
inactive: all assays above

CN[C@@H]1[C@@H](O)[C@@H](O[C@@H]2[C@H](O)[C@H](O[C@H]3OC(CN)=CC[C@H]3N)[C@@H](N)C[C@H]2N)OCC1(C)O (stereo partly specified)
inactive: all assays above

CCCCCCCCCCCCCCCC(=O)O
inactive: all assays above

Cc1ncc(CO)c(CN)c1O
inactive: all assays above

O=C(O)COc1nn(Cc2ccccc2)c2ccccc12
inactive: all assays above

Nc1ccc(S(=O)(=O)Nc2ccc(Cl)nn2)cc1
inactive: all assays above

O=C1CC(c2ccc(Cl)cc2)CC(=O)N1
inactive: all assays above

NC(Cc1ccc(Cl)cc1)C(=O)O (stereo unspecified)
inactive: all assays above

Nc1nc(-c2ccccc2)c(Br)c(=O)[nH]1
inactive: all assays above

Cc1nnc(C(C)C)n1C1C[C@H]2CC[C@@H](C1)N2CC[C@H](NC(=O)C1CCC(F)(F)CC1)c1ccccc1 (stereo partly specified)
inactive: all assays above
